According to PubChem BioAssay:
Calls of active or inactive are those of the source. Unless noted, the rule behind the calls is not given here.

Key:
[1] = anti-His antibody binders, primary screen, artefact control for SMM control protein annotation, biochemical, small-molecule microarray, 635 nm fluorescence (AID 1128); conditions: anti-His Alexa647 antibody binding, higher = more signal;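 note: score merges feature fluorescence with signal-to-noise for each printed compound spot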
[2] = tested on: Human papillomavirus type 1a E7 protein (residues 1-88); assay: HPV1a E7 small-molecule binders, primary screen, biochemical, small-molecule microarray, residues 1-88, 635 nm (AID 1129); conditions: small-molecule microarray binding, fluorescence 635 nm; higher = more signal
[3] = biological target: Focal adhesion kinase 1 (Homo sapiens) (UniProt Q05397); assay: small-molecule microarray binders of FAK, primary screen, biochemical, 635/667 nm fluorescence, BSA, DTT (AID 1130); conditions: PTK2 binding, 635 nm fluorescence, higher = more signal;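 note: composite of spot emission at 667 nm and signal to noise over triplicate slides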
[4] = tested on: Fibrinogen (Alexa647-labelled); assay: fibrinogen binders on compound microarrays, profiling panel, artefact control for SMM control-protein annotation, biochemical, small-molecule microarray, 635/667 nm fluorescence (AID 1131); conditions: fibrinogen-A647 binding fluorescence, higher = more signal;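 note: z-score merges 667 nm fluorescence with per-spot signal-to-noise over triplicate slides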
[5] = biological target: Follistatin (Homo sapiens) (UniProt P19883); assay: follistatin binders on small-molecule microarrays, primary screen, biochemical, small-molecule microarray, 635/667 nm fluorescence (AID 1132); conditions: FST binding, 635 nm fluorescence, higher = more signal
[6] = biological target: Fibroblast growth factor 2 (Homo sapiens) (UniProt P09038); assay: FGF2 binders on small-molecule microarrays, primary screen, biochemical, small-molecule microarray, 635/667 nm fluorescence (AID 1133); conditions: small-molecule microarray binding, FGF2, fluorescence 635/667; higher = more signal
[7] = mitochondrial membrane potential change in A549 cells, profiling panel, cell-based, JC-1 fluorescence, basal, 24 h, 100 nL (AID 1138); conditions: higher = more signal;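 note: A549 lung adenocarcinoma cells under basal conditions with no added stimulus; test concentration not given here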
Lefty1 = Lefty1 binders on small-molecule microarrays, primary screen, biochemical, small-molecule microarray, 635/667 nm fluorescence (AID 1139); conditions: small-molecule microarray binding, fluorescence 635/667; higher = more signal
[8] = tested on: wheat germ agglutinin (Triticum aestivum), Alexa647-labelled; assay: wheat germ agglutinin binders on compound microarrays, profiling panel, artefact control for SMM control-protein annotation, biochemical, small-molecule microarray, 635/667 nm fluorescence (AID 1140); conditions: WGA-A647 binding, 635 nm fluorescence, higher = more signal;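 note: score merges 667 nm feature emission with signal to noise over triplicate slides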
[9] = biological target: Luciferin 4-monooxygenase (Photinus pyralis) (UniProt P08659); assay: firefly luciferase enzyme inhibitors, primary screen, biochemical, luminescence, purified enzyme, 2006 set (AID 1141); conditions: SteadyGlo luminescence, 30 min, higher = more signal, called active from +8 up or from −8 down;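 note: cell-free assay with purified firefly luciferase at 100 ng per well in PBS; test concentration not given here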
[10] = tested on: Wnt5a (protein binding on small-molecule microarray); assay: Wnt5a binders on small-molecule microarray, primary screen, biophysical, 635/667 nm fluorescence (AID 1142); conditions: 635 nm fluorescence, higher = more signal;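 note: fluorescence read at 667 nm with signal to noise per printed feature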
[11] = cell viability in Huh7 cells, primary screen, cytotoxicity control for HCV replication inhibitor project, CellTiter-Glo luminescence, basal, 48 h (AID 1143); conditions: Huh7 HCV replicon, higher = more signal, called active from +8 up or from −8 down;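 note: Huh7 hepatoma cells carrying a hepatitis C replication reporter with no stimulus; test concentration not given here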
[12] = P. aeruginosa biofilm formation inhibitors, primary screen, PAO1 strain, BacTiter-Glo luminescence, LB-PBS (AID 1144); conditions: 12 h, higher = more signal
[13] = CREB reporter modulators without forskolin, primary screen, cell-based, PC12, CRE-LacZ reporter, unstimulated (AID 1145); conditions: no forskolin, luminescence, 4.5 h, higher = more signal, called active from +8 up or from −8 down
[14] = CREB reporter modulators under forskolin, primary screen, cell-based, PC12, CRE-LacZ reporter, forskolin-stimulated (AID 1146); conditions: luminescence, 4.5 h, higher = more signal, called active from +8 up or from −8 down;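 note: PC12 cells with 6xCRE LacZ reporter stimulated by forskolin 10 µM; beta-galactosidase reporter signal reflecting CREB driven transcription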
[15] = biological target: Streptavidin (Streptomyces avidinii) (UniProt P22629); assay: streptavidin binders on small-molecule microarray, primary screen, artefact control for SMM compound annotation, biophysical, 635/667 nm fluorescence (AID 1147); conditions: streptavidin binding, higher = more signal;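 note: signal reflects streptavidin binding to arrayed compounds as a control protein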
[16] = small-molecule binders of probe aInhba, primary screen, biochemical, small-molecule microarray, 635/667 nm fluorescence (AID 1148); conditions: higher = more signal;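 note: score merges 667nm spot fluorescence with signal-to-noise for antibody binding to printed compounds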
Torsin-1A (Homo sapiens) [17] = biological target: Torsin-1A (Homo sapiens) (UniProt O14656); assay: torsin A binders from cell lysate, primary screen, small-molecule microarray, wild-type, 635/667 nm (AID 1149); conditions: COS7 hTOR1A-WT lysate, 635 nm fluorescence, higher = more signal
Torsin-1A (Homo sapiens) [18] = biological target: Torsin-1A (Homo sapiens) (UniProt O14656); assay: small-molecule binders of mutant TOR1A in lysate, primary screen, cell lysate, small-molecule microarray, COS7 lysate, 635/667 nm fluorescence (AID 1150); conditions: COS7 hTOR1A mutant lysate, 635 nm fluorescence, higher = more signal;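 note: score pools 667 nm emission and signal to noise measuring lysate protein binding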
[19] = tested on: Sonic hedgehog protein (Shh); assay: small-molecule binders of Shh protein, primary screen, biochemical, small-molecule microarray, 635/667 nm fluorescence (AID 1151); conditions: small-molecule microarray binding, 635 nm fluorescence; higher = more signal;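 note: Shh protein binding to compounds spotted on small-molecule microarray slides; score combines spot fluorescence intensity with signal-to-noise across triplicate slides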

Focal adhesion kinase 1 (Homo sapiens), sequence (Q05397 whole entry, looked up): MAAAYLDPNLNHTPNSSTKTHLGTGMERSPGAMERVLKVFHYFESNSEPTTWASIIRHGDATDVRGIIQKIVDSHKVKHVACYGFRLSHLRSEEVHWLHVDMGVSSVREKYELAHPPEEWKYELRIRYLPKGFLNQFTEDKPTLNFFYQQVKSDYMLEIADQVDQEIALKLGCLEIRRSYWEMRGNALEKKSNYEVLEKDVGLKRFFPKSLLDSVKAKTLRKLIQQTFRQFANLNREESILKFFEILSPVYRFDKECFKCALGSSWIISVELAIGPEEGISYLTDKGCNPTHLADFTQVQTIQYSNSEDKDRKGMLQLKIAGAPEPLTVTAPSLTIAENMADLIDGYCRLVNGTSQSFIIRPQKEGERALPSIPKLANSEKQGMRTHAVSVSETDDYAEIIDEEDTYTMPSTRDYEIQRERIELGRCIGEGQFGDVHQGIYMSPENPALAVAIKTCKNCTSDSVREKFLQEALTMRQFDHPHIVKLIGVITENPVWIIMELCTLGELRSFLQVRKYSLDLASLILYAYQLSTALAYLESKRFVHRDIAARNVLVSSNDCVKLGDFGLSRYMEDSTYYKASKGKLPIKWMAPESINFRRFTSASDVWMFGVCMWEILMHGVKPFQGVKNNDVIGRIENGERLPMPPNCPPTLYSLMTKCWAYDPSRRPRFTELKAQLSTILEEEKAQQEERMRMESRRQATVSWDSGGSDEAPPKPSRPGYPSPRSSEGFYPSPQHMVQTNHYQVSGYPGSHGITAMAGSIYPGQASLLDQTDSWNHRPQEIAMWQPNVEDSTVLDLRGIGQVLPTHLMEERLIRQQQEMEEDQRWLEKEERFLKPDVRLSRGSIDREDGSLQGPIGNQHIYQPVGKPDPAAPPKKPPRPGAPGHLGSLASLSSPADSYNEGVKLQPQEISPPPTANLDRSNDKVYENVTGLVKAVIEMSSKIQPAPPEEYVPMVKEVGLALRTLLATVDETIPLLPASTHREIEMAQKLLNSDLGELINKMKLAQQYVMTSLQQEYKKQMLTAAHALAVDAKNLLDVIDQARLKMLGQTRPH
Torsin-1A (Homo sapiens), sequence (O14656 whole entry, looked up): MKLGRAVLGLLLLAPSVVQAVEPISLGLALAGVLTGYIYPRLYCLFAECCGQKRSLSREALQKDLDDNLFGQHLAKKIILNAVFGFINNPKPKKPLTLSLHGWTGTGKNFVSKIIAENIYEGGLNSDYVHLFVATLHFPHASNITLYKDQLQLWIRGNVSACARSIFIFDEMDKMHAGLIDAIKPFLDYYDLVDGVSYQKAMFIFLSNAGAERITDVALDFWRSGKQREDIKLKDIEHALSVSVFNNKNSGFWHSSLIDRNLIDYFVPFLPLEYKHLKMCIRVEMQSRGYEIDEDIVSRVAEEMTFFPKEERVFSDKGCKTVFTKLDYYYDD
Luciferin 4-monooxygenase (Photinus pyralis), sequence (P08659 whole entry, looked up): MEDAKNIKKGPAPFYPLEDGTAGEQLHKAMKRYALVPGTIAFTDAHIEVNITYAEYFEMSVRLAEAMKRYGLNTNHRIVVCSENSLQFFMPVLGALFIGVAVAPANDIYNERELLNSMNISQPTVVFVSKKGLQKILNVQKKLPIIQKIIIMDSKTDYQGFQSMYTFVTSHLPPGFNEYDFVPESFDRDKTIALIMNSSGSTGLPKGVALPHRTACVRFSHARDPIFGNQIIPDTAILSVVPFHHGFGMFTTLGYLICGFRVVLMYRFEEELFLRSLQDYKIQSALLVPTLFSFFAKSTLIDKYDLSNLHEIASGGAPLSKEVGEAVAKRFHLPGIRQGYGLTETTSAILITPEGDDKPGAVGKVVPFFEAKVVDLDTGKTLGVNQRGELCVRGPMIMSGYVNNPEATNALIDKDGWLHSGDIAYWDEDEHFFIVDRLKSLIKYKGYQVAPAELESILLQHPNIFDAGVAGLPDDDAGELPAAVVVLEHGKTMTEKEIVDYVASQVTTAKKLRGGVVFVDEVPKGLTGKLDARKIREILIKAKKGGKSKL
Fibroblast growth factor 2 (Homo sapiens), sequence (P09038 whole entry, looked up): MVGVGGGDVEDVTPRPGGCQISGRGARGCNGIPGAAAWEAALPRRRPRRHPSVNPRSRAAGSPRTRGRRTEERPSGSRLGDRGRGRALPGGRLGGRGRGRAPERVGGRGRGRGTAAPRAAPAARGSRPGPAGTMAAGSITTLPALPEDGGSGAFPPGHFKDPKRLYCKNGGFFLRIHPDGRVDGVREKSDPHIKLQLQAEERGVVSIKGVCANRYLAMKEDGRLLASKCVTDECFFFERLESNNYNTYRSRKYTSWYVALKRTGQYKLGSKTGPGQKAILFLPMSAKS
Follistatin (Homo sapiens), sequence (P19883 whole entry, looked up): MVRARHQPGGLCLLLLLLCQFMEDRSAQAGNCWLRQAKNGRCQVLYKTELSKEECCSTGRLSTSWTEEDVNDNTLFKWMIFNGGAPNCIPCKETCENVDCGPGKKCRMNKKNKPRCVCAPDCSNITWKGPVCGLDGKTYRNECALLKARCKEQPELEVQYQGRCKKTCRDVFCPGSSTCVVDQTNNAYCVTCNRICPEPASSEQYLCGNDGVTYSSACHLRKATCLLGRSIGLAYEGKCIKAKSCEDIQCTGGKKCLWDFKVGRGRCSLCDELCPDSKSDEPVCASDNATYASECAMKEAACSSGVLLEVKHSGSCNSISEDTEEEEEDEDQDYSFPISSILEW
Streptavidin (Streptomyces avidinii), sequence (P22629 whole entry, looked up): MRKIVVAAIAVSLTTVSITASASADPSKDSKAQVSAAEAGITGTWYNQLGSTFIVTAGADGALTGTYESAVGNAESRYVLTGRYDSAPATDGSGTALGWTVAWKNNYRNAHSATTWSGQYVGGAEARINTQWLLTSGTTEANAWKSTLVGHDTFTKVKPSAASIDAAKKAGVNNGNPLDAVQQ

| Structure (SMILES) | composite z-score [1] | composite z-score [2] | composite z-score [3] | composite z-score [4] | composite z-score [5] | composite z-score [6] | z-score [7] | composite z-score (Lefty1) | composite z-score [8] | z-score [9] | composite z-score [10] | z-score [11] | z-score [12] | z-score [13] | z-score [14] | composite z-score [15] | composite z-score [16] | composite z-score (Torsin-1A (Homo sapiens) [17]) | composite z-score (Torsin-1A (Homo sapiens) [18]) | composite z-score [19] |
| --- | --- | --- | --- | --- | --- | --- | --- | --- | --- | --- | --- | --- | --- | --- | --- | --- | --- | --- | --- | --- |
| CC(C)C(CO)N1C(=O)[C@@H]2C3C(=O)OCCC/C=C\[C@H]3OC23C=CCN(C(C)(C)C)C(=O)[C@@H]13 (stereo not given in full) | -0.539 | -0.768 | -0.147 | -2.19 | -0.895 | -0.363 | -0.0938 | -0.404 | -1.04 | -0.197 (inactive) | -0.0407 | -0.162 (inactive) | 1.19 (inactive) | -0.0778 (inactive) | -0.205 (inactive) | -0.542 | -0.231 | 0.16 | 0.3 | 0.5 |
| NCCCCCNC(=O)[C@@H]1C[C@@H]2C(=O)NCC(=O)N2[C@@H]1c1cccc(OCCO)c1 | 2.23 | 1.16 | 0.551 | 0.47 | 1.45 | 1.17 | -0.552 | 1.55 | 0.951 | -0.637 (inactive) | 0.468 | 0.267 (inactive) | 0.771 (inactive) | -0.667 (inactive) | -0.496 (inactive) | 0.519 | 0.188 | 0.666 | 0.59 | 1.29 |
| COCCOC(=O)N1C(=O)[C@@]2(c3cc(C#CC4=CCCCC4)ccc31)[C@H](c1ccccc1OCCO)N1[C@H](c3ccccc3)[C@H](c3ccccc3)OC(=O)[C@H]1[C@@H]2C(=O)Nc1nc2ccccc2s1 | 1.16 | 0.96 | 0.96 | 0.868 | 1.19 | 0.731 | -2.14 | 1.09 | 0.754 | -2.08 (inactive) | 0.632 | -2.06 (inactive) | 0.305 (inactive) | -0.0526 (inactive) | 0.687 (inactive) | 0.827 | 0.0497 | 0.881 | 0.344 | 1.27 |
| COC(=O)C1=CC(CCCO)=CC(C2CC2)N(C)C=C1C(=O)OC (stereo not given) | -0.153 | -0.308 | 0.623 | -0.828 | -0.157 | -0.539 | 0.511 | -0.285 | 1.26 | 0.727 (inactive) | 0.0676 | -2.82 (inactive) | -1.59 (inactive) | -0.581 (inactive) | 0.214 (inactive) | -0.326 | -0.152 | 0.564 | 0.289 | -0.526 |
| [N-]=[N+]=NCc1ccccc1C[C@@]1(C(=O)N2CCOCC2)N=C(c2ccc(OCCCO)cc2)O[C@@H]1c1ccccc1 | 3.12 | 1.18 | 0.406 | 0.884 | 0.734 | 0.399 | -0.667 | -0.379 | 0.529 | -0.469 (inactive) | 0.464 | -5.68 (inactive) | -0.244 (inactive) | 0.922 (inactive) | -0.951 (inactive) | 1.35 | 0.0589 | 1.19 | 1.31 | -0.796 |
| CC(=O)NCCCC[C@@H]1NC(=O)[C@@H]2C[C@H](C(=O)NCCCC[N+](C)(C)C)[C@H](c3ccc(O)cc3)N2C1=O | 3.1 | -0.882 | -0.218 | 0.764 | 1.48 | 1.73 | -1.12 | 1.49 | -0.23 | -0.174 (inactive) | 0.522 | -2.24 (inactive) | -0.279 (inactive) | -0.122 (inactive) | -0.528 (inactive) | -0.146 | 0.242 | 0.804 | 0.547 | 2.24 |
| CN(C)CCCNC(=O)[C@@]1(C)c2ccccc2C(=O)N(Cc2ccccc2)[C@H]1c1ccc(CO)cc1 | 0.761 | -1.49 | -0.3 | -0.995 | 0.392 | -0.0132 | -0.322 | -0.067 | -0.749 | -0.0692 (inactive) | 0.0404 | -1.97 (inactive) | 0.329 (inactive) | 0.389 (inactive) | 0.261 (inactive) | -0.324 | -0.176 | -0.334 | -0.365 | 0.498 |
| CCOC(=O)C[C@H]1[C@H](OC(=O)c2cc3ccccc3oc2=O)[C@@H](NC(=O)c2ccc(-c3ccccc3)cc2)c2cc(OCCCO)ccc2N1C(=O)c1ccc2ccccc2n1 | 1.04 | 1.15 | 0.553 | 0.458 | 1.11 | 0.485 | -0.408 | 0.964 | 0.543 | 0.778 (inactive) | 0.355 | -0.168 (inactive) | -1.1 (inactive) | 1.03 (inactive) | 0.644 (inactive) | 0.207 | 0.166 | 0.626 | 0.572 | 1.84 |
| N#Cc1ccc(C(O)C2C=CC3C(=O)N(c4ccccc4)C(=O)C3N2Nc2ccccc2)cc1 (stereo not given) | 0.269 | 0.455 | 0.575 | 0.528 | 0.351 | -0.265 | -0.171 | -0.454 | 0.502 | -1.26 (inactive) | 0.429 | -3.06 (inactive) | -0.955 (inactive) | -0.133 (inactive) | 0.0648 (inactive) | 0.592 | 0.144 | -0.0489 | 0.227 | -0.669 |
| O=C(NCC(F)(F)F)[C@@H]1c2ccccc2C(=O)N(Cc2cc(F)cc(C(F)(F)F)c2)[C@H]1c1ccc(CO)cc1 | 0.44 | -0.178 | -0.385 | -0.78 | -0.682 | -0.843 | -1.37 | -1.24 | -0.948 | 1.08 (inactive) | -0.328 | -1.77 (inactive) | -1.38 (inactive) | -0.529 (inactive) | 0.861 (inactive) | -1.24 | -0.128 | -1.73 | -1.22 | -1.09 |
